A short description of assay [1]: antimalarial activity against Dd2 strain (AID 2302;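 active = growth inhibition above 50% at the single 2 µM test dose, taken to imply half-maximal potency below 2 µM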;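 also: 0% = DMSO untreated growth and 100% = chloroquine plus artemisinin killed control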). As to conditions: P. falciparum Dd2 in RBCs, LDH growth readout, 72 h; at 2 µM; hits give high values.
Assay [2] in a line: HepG2 cytotoxicity, primary screen, cytotoxicity control for P. falciparum antimalarial project, cell-based, ATP luminescence (AID 2303;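 active = inhibition above 50%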;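 also: 0% = DMSO wells and 100% = digitonin-killed cells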). To be noted: HepG2 viability, 24-48 h, at 10 µM, hits give high values.
The target in assay [3] is L-lactate dehydrogenase (Plasmodium falciparum (isolate CDC / Honduras)) (UniProt Q27743). Kind of assay: PfLDH activity inhibition – cell lysate, 3D7 strain, counter-screen for P. falciparum growth inhibition project (AID 2304).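 Also: 0% = vehicle and 100% = reference inhibitor.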 To be noted: P. falciparum 3D7 crude extract, LDH APAD/NBT absorbance; at 2 µM; hits give high values. A general note: A counterscreen serves to expose hits that act by an unwanted route or on another target.

Assay [4] can be described thus: inhibition of 3D7 malaria parasite growth – strain 3D7 (AID 2306).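 Also: 0% = DMSO wells and 100% = chloroquine plus artemisinin control wells.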 To be noted: P. falciparum 3D7 erythrocytic growth, LDH absorbance, 72 h; at 2 µM; hits give high values.
Assay [5] concerns the target Calcium-dependent protein kinase 1 (Plasmodium falciparum (isolate 3D7)) (UniProt P62344). In words: PfCDPK1 kinase inhibitors, biochemical, TCAMS library (AID 1159585; cut-off not given, nearly all actives have IC50 up to about 0.98 µM;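 also: inhibitors leave more ATP so luminescence rises with inhibition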). As to conditions: recombinant PfCDPK1, Kinase-Glo ATP depletion luminescence. (In general: In Kinase-Glo more light means more ATP remaining.)
The target of assay [6] is Plasmodium falciparum protein kinase 6 (PK6, PF3D7_1337100) (UniProt Q8IDW1). In words: PfPK6 kinase inhibitors, biochemical, TCAMS library (AID 1159586). To be noted: recombinant PfPK6, Kinase-Glo ATP depletion luminescence.
The target of assay [7] is Protein kinase 7 (PK7), Plasmodium falciparum 3D7 (PF3D7_0213400) (UniProt Q7YTF7). Kind of assay: inhibition of Plasmodium PK7 catalytic activity – biochemical, TCAMS antimalarial set, Kinase-Glo luminescence (AID 1159587). To be noted: recombinant PfPK7, Kinase-Glo ATP depletion luminescence.
For assay [8], the target named is Calcium-dependent protein kinase 4 (Plasmodium falciparum (isolate 3D7)) (UniProt Q8IBS5). In words: PfCDPK4 kinase inhibitors, biochemical, TCAMS library (AID 1159588; cut-off not given, nearly all actives have IC50 up to about 0.91 µM). To be noted: recombinant PfCDPK4, Kinase-Glo ATP depletion luminescence.

Unmarked numbers belong to inactive results. For some of these results: Potency and affinity values are given separately. The source made the active and inactive calls. Unless noted, no rule for the calls is given here.

As a reminder, the inhibition is the change of the read-out against control, counted positive when it falls.

Chain of Plasmodium falciparum protein kinase 6 (PK6, PF3D7_1337100) (Q8IDW1 1-305): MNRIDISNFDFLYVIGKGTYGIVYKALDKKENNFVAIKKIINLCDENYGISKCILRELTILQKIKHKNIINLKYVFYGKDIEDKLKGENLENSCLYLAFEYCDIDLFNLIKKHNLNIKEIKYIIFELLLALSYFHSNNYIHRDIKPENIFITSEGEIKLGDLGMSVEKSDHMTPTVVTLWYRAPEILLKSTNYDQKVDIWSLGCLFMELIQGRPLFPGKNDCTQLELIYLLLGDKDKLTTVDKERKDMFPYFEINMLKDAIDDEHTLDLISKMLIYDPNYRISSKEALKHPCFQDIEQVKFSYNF
Chain of Calcium-dependent protein kinase 1 (Plasmodium falciparum (isolate 3D7)) (P62344 whole entry, looked up): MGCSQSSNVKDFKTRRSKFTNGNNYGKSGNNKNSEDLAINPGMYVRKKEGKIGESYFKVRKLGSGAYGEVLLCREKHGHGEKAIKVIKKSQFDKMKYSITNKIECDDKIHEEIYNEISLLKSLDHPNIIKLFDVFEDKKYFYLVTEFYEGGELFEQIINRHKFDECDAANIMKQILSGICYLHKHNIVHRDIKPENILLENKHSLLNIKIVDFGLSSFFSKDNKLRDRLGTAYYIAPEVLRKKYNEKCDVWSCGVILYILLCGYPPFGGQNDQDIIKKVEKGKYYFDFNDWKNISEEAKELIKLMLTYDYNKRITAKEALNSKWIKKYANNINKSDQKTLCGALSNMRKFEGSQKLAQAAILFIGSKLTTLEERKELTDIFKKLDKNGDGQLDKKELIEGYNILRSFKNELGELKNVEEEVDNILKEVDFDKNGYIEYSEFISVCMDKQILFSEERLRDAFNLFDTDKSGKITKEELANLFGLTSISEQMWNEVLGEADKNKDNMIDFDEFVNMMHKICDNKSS
Chain of L-lactate dehydrogenase (Plasmodium falciparum (isolate CDC / Honduras)) (Q27743 whole entry, looked up): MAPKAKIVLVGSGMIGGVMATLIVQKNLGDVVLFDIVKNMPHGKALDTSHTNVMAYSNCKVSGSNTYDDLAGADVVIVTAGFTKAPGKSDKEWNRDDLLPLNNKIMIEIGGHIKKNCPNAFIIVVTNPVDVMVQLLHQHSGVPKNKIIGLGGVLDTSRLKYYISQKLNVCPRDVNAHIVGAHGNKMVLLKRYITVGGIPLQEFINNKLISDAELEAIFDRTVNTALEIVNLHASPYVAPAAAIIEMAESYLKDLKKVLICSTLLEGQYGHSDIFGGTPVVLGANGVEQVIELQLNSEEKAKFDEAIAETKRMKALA
Chain of Protein kinase 7 (PK7), Plasmodium falciparum 3D7 (PF3D7_0213400) (Q7YTF7 1-343): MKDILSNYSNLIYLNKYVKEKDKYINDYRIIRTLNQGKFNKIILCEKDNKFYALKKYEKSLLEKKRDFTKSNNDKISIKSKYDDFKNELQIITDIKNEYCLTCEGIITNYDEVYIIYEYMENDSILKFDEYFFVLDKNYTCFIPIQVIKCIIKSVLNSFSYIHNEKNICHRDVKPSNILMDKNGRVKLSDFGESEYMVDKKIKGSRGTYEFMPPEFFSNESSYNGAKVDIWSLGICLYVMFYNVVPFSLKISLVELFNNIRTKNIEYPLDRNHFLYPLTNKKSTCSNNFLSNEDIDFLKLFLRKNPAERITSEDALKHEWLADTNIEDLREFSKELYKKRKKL
Chain of Calcium-dependent protein kinase 4 (Plasmodium falciparum (isolate 3D7)) (Q8IBS5 whole entry, looked up): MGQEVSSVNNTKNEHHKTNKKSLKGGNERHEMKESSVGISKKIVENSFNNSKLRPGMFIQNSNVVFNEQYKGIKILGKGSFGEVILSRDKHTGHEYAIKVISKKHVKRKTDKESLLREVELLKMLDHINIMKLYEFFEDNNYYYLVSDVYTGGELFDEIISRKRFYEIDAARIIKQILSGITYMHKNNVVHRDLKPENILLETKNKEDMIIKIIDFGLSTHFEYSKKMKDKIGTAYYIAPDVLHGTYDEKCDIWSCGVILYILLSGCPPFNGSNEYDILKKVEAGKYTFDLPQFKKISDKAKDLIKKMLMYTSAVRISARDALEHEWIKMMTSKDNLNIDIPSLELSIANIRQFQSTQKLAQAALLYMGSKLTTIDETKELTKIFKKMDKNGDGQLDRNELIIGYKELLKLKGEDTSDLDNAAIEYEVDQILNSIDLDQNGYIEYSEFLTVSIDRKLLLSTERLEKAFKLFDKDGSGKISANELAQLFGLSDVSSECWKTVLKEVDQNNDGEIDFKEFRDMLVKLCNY

On to `Cc1ccc(S(=O)(=O)NC2=NC(C)(C)N(OCc3ccc(Cl)c(Cl)c3)C(N)=N2)cc1`, for which the growth inhibition is -3% in assay [1] and 88% (active) in assay [4]. The inhibition in assay [2] was -5%; in assay [3] it was 3%. The result in assay [5], in assay [6], in assay [7] and in assay [8] was inactive.
Take `COc1ccc2nccc(N3CCCN(CCNS(=O)(=O)c4ccc5c(c4)NC(=O)CS5)CC3)c2n1`: the growth inhibition was 15% in assay [1] and 97% (active) in assay [4]. The inhibition was -2% in assay [2] and -9% in assay [3]. Besides, the outcome in assay [5], in assay [6], in assay [7] and in assay [8] was inactive.
`Cc1cc(N)nc2ccc(-c3ccc(CCN)cc3)cc12`: the growth inhibition was 48% in assay [1] and 101% (active) in assay [4]. Besides, the results for the inhibition in assay [2] and in assay [3] were 31% and -4%, respectively. The result in assay [5], in assay [6], in assay [7] and in assay [8] was inactive.
Turning to `COc1ccc2ccc(F)c(CC(=O)N3CCOC(CNCc4cccc(-c5ccsc5)n4)C3)c2n1` (stereo not given), the growth inhibition in assay [1] was 1%; in assay [4] it was 92% (active). The results for the inhibition in assay [2] and in assay [3] were 1% and 3%, respectively. For the same compound, the outcome in assay [5], in assay [6], in assay [7] and in assay [8] was inactive.
For `COc1ccc2c(=O)ccn(CCN3CCC(NCc4ccc5c(n4)NC(=O)CS5)CC3)c2c1`, the growth inhibition in assay [1] is 99% (active); in assay [4], 98% (active). Besides, the figures for the inhibition in assay [2] and in assay [3] were 7% and 1%, respectively. The result in assay [5], in assay [6], in assay [7] and in assay [8] was inactive.
Consider `CS(=O)(=O)NCCCNCc1cccc(-c2ccc(-c3nc4ccccc4[nH]3)s2)c1`, for which the growth inhibition in assay [1] is -1%; in assay [4], 90% (active). Further, the results for the inhibition in assay [2] and in assay [3] were 24% and 6%, respectively. Also, the outcome in assay [5], in assay [6], in assay [7] and in assay [8] was inactive.
Turning to `CNC(=O)c1cnc(Nc2ccc(OCC(O)CN(C)C)cc2)nc1Nc1cccc(OC)c1` (stereo not given), the growth inhibition in assay [1] is 97% (active); in assay [4] it was 103% (active). The inhibition is 31% in assay [2] and 1% in assay [3]. In addition, the result in assay [5], in assay [6], in assay [7] and in assay [8] was inactive.
For `Cc1ccc(CN2CCN(c3cc4c(cc3Cl)CCN4C(=O)Cc3ccc(Cl)c(NC(=O)Nc4cccc(C#N)c4)c3)CC2)cc1`, the results for the growth inhibition in assay [1] and in assay [4] were 29% and 92% (active), respectively. Also, the inhibition in assay [2] was 3%; in assay [3], 1%. The result in assay [5], in assay [6], in assay [7] and in assay [8] was inactive.
Regarding `COc1ccc2ncc(F)c(CCN3CCC(NCc4cc(C)c5c(c4)OCCO5)CC3)c2n1`, the growth inhibition in assay [1] is 67% (active); in assay [4], 100% (active). The inhibition in assay [2] was 20%; in assay [3] it was 0%. Besides, the outcome in assay [5], in assay [6], in assay [7] and in assay [8] was inactive.
Take `O=C(/C=C/c1ccc(F)cc1)NC1CCC(CCN2CCc3ccccc3CC2)CC1` (stereo not given): the figures for the growth inhibition in assay [1] and in assay [4] were 36% and 91% (active), respectively. Also, the inhibition was 27% in assay [2] and 4% in assay [3]. The result in assay [5], in assay [6], in assay [7] and in assay [8] was inactive.
On to `O=C(NCCCCCN1CCC(c2c[nH]c3ccccc23)CC1)c1ccc(-c2cccnc2)cc1`, for which the growth inhibition in assay [1] was 10%; in assay [4] it was 89% (active). Also, the inhibition is 29% in assay [2] and 1% in assay [3]. The outcome in assay [5], in assay [6], in assay [7] and in assay [8] was inactive.
Take `NC1CCN(c2nc(NCCc3ccc(O)cc3)nc(NCc3ccccc3-c3ccc(C(F)(F)F)cc3)n2)CC1`: the figures for the growth inhibition in assay [1] and in assay [4] were 72% (active) and 100% (active), respectively. Further, the inhibition in assay [2] was 18%; in assay [3], 1%. Moreover, the result in assay [5], in assay [6], in assay [7] and in assay [8] was inactive.
Turning to `CCCNCc1ccc(-c2ccc(CN(CCOC)C(=O)/C=C/c3ccccc3C)cc2)nc1`, the growth inhibition in assay [1] is 39%; in assay [4] it was 95% (active). Moreover, the inhibition in assay [2] was 13%; in assay [3], 2%. Also, the result in assay [5], in assay [6], in assay [7] and in assay [8] was inactive.
Regarding `CC(C)NCc1cc(Nc2ccnc3cc(Cl)ccc23)ccc1O`, the results for the growth inhibition in assay [1] and in assay [4] were 100% (active) and 102% (active), respectively. Besides, the inhibition in assay [2] was 27%; in assay [3], 6%. For the same compound, the outcome in assay [5], in assay [6], in assay [7] and in assay [8] was inactive.
Turning to `CCCCCCNCCOc1ccc(-c2nc(-c3ccccc3)c(-c3ccccc3)[nH]2)cc1`, the growth inhibition in assay [1] was 39%; in assay [4], 98% (active). Also, the inhibition in assay [2] was 14%; in assay [3] it was -4%. Further, the result in assay [5], in assay [6], in assay [7] and in assay [8] was inactive.
On to `CC(C)(C)c1ccc2nc(-c3ccc(/C=C/C(=O)NCc4cccc(C(F)(F)F)c4)cc3)[nH]c2c1`, for which the values for the growth inhibition in assay [1] and in assay [4] were 11% and 93% (active), respectively. In addition, the values for the inhibition in assay [2] and in assay [3] were 31% and -16%, respectively. The outcome in assay [5], in assay [6], in assay [7] and in assay [8] was inactive.
As for `Cn1cncc1CNCc1ccc(-c2cccc(-c3nc4ccccc4[nH]3)c2)cc1`, the figures for the growth inhibition in assay [1] and in assay [4] were 92% (active) and 101% (active), respectively. Besides, the figures for the inhibition in assay [2] and in assay [3] were 19% and -1%, respectively. The result in assay [5], in assay [6], in assay [7] and in assay [8] was inactive.
For the compound `CC(C)N1CCN(CCCCNc2c3ccccc3nc3ccccc23)CC1`, the growth inhibition was -4% in assay [1] and 100% (active) in assay [4]. For the same compound, the values for the inhibition in assay [2] and in assay [3] were 38% and -6%, respectively. Moreover, the outcome in assay [5], in assay [6], in assay [7] and in assay [8] was inactive.
Turning to `Cc1cccc2[nH]c(-c3ccc(-c4ccc(CN5CCN(CCO)CC5)cc4)cc3)nc12`, the figures for the growth inhibition in assay [1] and in assay [4] were 97% (active) and 100% (active), respectively. The inhibition in assay [2] is 20%; in assay [3], -4%. Also, the outcome in assay [5], in assay [6], in assay [7] and in assay [8] was inactive.
Regarding `CC(C)CC(=O)N1CCNC[C@@H]1C(=O)NC1CC1`, the growth inhibition in assay [1] is -2%; in assay [4] it was 82% (active). For the same compound, the inhibition is -7% in assay [2] and -4% in assay [3]. In addition, the result in assay [5], in assay [6], in assay [7] and in assay [8] was inactive.

These data come from PubChem BioAssay.
